The source made the active and inactive calls. The calls were made as follows: active = hit-call score of the fitted dose curve at least 0.9, where 1 is the maximum; inactive = score below 0.9.
Legend:
Conditions in all cases: mRNA level, 48 h; actives raise or lower the signal
[1] = read-out: Glutamate-cysteine ligase catalytic (GCLC), GCLC (gene 2729); test: LTEA_HepaRG_GCLC: Life Technologies and Expression Analysis (LTEA) Assay for Glutamate-cysteine ligase catalytic (GCLC) using HepaRG (AID 2283498)
How it was run: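 Differentiated HepaRG cells exposed 48 h in serum-free induction medium, eight-point half-log series topping at 100 uM in 0.5% DMSO, duplicates. GCLC mRNA by qRT-PCR normalized to ACTB, GAPDH and POLR2A, fitted bidirectionally versus DMSO.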

[2] = read-out: growth arrest and DNA damage 45 (GADD45G), GADD45G (gene 10912); test: LTEA_HepaRG_GADD45G: Life Technologies and Expression Analysis (LTEA) Assay for growth arrest and DNA damage 45 (GADD45G) using HepaRG (AID 2283499)
How it was run: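 Gain or loss of GADD45G mRNA, quantified by TaqMan qRT-PCR against three housekeeping genes, is fitted in both directions relative to 0.5% DMSO. Human HepaRG cultures receive test chemical for 48 h at up to 100 uM.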

[3] = read-out: Glutamate-cysteine ligase regulatory (GCLM), GCLM (gene 2730); test: LTEA_HepaRG_GCLM: Life Technologies and Expression Analysis (LTEA) Assay for Glutamate-cysteine ligase regulatory (GCLM) using HepaRG (AID 2283500)
How it was run: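 Differentiated human HepaRG cells exposed 48 h in serum-free induction medium to 8-point half-log concentrations (top 100 uM, 0.5% DMSO), in duplicate. GCLM mRNA quantified by qRT-PCR, normalized to ACTB, GAPDH, POLR2A; bidirectional fitting versus DMSO.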

[4] = read-out: Glutathione S-transferase M3 (GSTM3), GSTM3 (gene 2947); test: LTEA_HepaRG_GSTM3: Life Technologies and Expression Analysis (LTEA) Assay for Glutathione S-transferase M3 (GSTM3) using HepaRG (AID 2283501)
How it was run: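 HepaRG, plated 48 h, then serum-free induction medium; test chemical 48 h, duplicate; 100 uM top, half-log x8, 0.5% DMSO. Read-out: GSTM3 mRNA (TaqMan qRT-PCR, Fluidigm array). Bidirectional fit vs DMSO.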

[5] = read-out: Heat shock 70 kDa protein 1 (HSPA1A), gene 3303; test: LTEA_HepaRG_HSPA1A: Life Technologies and Expression Analysis (LTEA) Assay for Heat shock 70 kDa protein 1 (HSPA1A) using HepaRG (AID 2283502)
How it was run: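 Differentiated human HepaRG cells in serum-free induction medium were exposed in duplicate for 48 h to eight concentrations (top 100 uM, half-log steps, 0.5% DMSO). HSPA1A mRNA was quantified by qRT-PCR, normalized to ACTB, GAPDH and POLR2A, and fitted bidirectionally against DMSO.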

[6] = read-out: Hypoxia-inducible factor 1-alpha (Homo sapiens) (UniProt Q16665); test: LTEA_HepaRG_HIF1A: Life Technologies and Expression Analysis (LTEA) Assay for Hypoxia-inducible factor 1 (HIF1A) Trancription factor using HepaRG (AID 2283503);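 also: HIF1A transcript by TaqMan qRT-PCR normalized to ACTB GAPDH and POLR2A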
How it was run: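 HepaRG, 48 h exposure, 8-pt half-log series from 100 uM, 0.5% DMSO vehicle, duplicates. Readout: HIF1A transcript by qRT-PCR (Fluidigm array), housekeeping-normalised. Bidirectional curve fit vs DMSO baseline.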

[7] = read-out: 3-Hydroxy-3-Methylglutaryl-CoA Synthase 2 (HMGCS2), HMGCS2 (gene 3158); test: LTEA_HepaRG_HMGCS2: Life Technologies and Expression Analysis (LTEA) Assay for 3-Hydroxy-3-Methylglutaryl-CoA Synthase 2 (HMGCS2) using HepaRG (AID 2283504)
How it was run: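 HepaRG, plated 48 h then switched to serum-free induction media; cmpd 8-pt, max 100 uM, 1/2-log, 0.5% DMSO, n=2, 48 h. HMGCS2 mRNA by Fluidigm TaqMan qRT-PCR, ACTB/GAPDH/POLR2A norm; bidirectional fit vs DMSO.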

[8] = read-out: HGF (gene 3082); test: LTEA_HepaRG_HGF: Life Technologies and Expression Analysis (LTEA) Assay for Hepatocyte Growth Facto (HGF) using HepaRG (AID 2283505)
How it was run: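 Read-out is HGF transcript level by qRT-PCR, normalized to three housekeeping genes, fitted bidirectionally against 0.5% DMSO vehicle. Human HepaRG cells received test chemicals for 48 h at up to 100 uM.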

[9] = read-out: Insulin Like Growth Factor 1 (IGF1), IGF1 (gene 3479); test: LTEA_HepaRG_IGF1: Life Technologies and Expression Analysis (LTEA) Assay for Insulin Like Growth Factor 1 (IGF1) using HepaRG (AID 2283506)
How it was run: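 Differentiated human HepaRG cells were dosed for 48 h in serum-free induction medium with 0.5% DMSO, eight half-log concentrations up to 100 uM, in duplicate. IGF1 mRNA was quantified by qRT-PCR normalized to ACTB, GAPDH, POLR2A; bidirectional fitting versus DMSO.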

[10] = read-out: Intercellular Adhesion Molecule 1 (ICAM1), ICAM1 (gene 3383); test: LTEA_HepaRG_ICAM1: Life Technologies and Expression Analysis (LTEA) Assay for Intercellular Adhesion Molecule 1 (ICAM1) using HepaRG (AID 2283507)
How it was run: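 Readout is qRT-PCR mRNA level, normalized to three housekeeping genes and fitted bidirectionally against 0.5% DMSO vehicle. Human HepaRG cultures received compound for 48 h, top concentration 100 uM with half-log dilutions.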

[11] = read-out: Insulin-like growth factor-binding protein 1 (IGFBP1), IGFBP1 (gene 3484); test: LTEA_HepaRG_IGFBP1: Life Technologies and Expression Analysis (LTEA) Assay for Insulin-like growth factor-binding protein 1 (IGFBP1) using HepaRG (AID 2283508)
How it was run: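 Thawed HepaRG cells are plated for 48 h, switched to serum-free induction medium, then dosed in duplicate for another 48 h (100 uM top, half-log steps). Lysates in RLT go to qRT-PCR, and gain or loss of signal is fitted relative to vehicle.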

[12] = read-out: Interleukin 6 (IL6), IL6 (gene 3569); test: LTEA_HepaRG_IL6: Life Technologies and Expression Analysis (LTEA) Assay for Interleukin 6 (IL6) using HepaRG (AID 2283509)
How it was run: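 HepaRG cells exposed in duplicate for 48 h to eight half-log concentrations, top 100 uM, in 0.5% DMSO serum-free induction medium. mRNA measured by qRT-PCR, normalized to ACTB, GAPDH and POLR2A. Bidirectional fit versus DMSO.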

[13] = read-out: Interleukin 6 Receptor (IL6R), IL6R (gene 3570); test: LTEA_HepaRG_IL6R: Life Technologies and Expression Analysis (LTEA) Assay for Interleukin 6 Receptor (IL6R) using HepaRG (AID 2283510);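 as to AC50: TaqMan qRT-PCR signal normalized to ACTB GAPDH and POLR2A housekeeping genes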
How it was run: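 Differentiated human HepaRG cells, plated 48 h then switched to serum-free induction medium, were dosed in duplicate for 48 h at eight half-log concentrations up to 100 uM in 0.5% DMSO. IL6R mRNA quantified by qRT-PCR, normalized to ACTB/GAPDH/POLR2A; bidirectional fit versus DMSO.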

[14] = read-out: Potassium channel subfamily K member 1 (KCNK1), KCNK1 (gene 3775); test: LTEA_HepaRG_KCNK1: Life Technologies and Expression Analysis (LTEA) Assay for Potassium channel subfamily K member 1 (KCNK1) using HepaRG (AID 2283511)
How it was run: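 Differentiated HepaRG cells, 48 h exposure in serum-free induction medium with 0.5% DMSO; 8 concentrations, half-log from 100 uM, duplicate. KCNK1 mRNA by qRT-PCR, normalized to ACTB, GAPDH, POLR2A; bidirectional fit vs DMSO.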

[15] = read-out: Keratin 19 (KRT19), KRT19 (gene 3880); test: LTEA_HepaRG_KRT19: Life Technologies and Expression Analysis (LTEA) Assay for Keratin 19 (KRT19) using HepaRG (AID 2283512)
How it was run: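 KRT19 transcript levels, measured by Fluidigm qRT-PCR against three housekeeping genes, are fitted for gain or loss of signal relative to DMSO. Human HepaRG cells receive test chemicals (top 100 uM, half-log steps, 0.5% DMSO) for 48 hours.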

[16] = read-out: JUN Transcription Factor, JUN (gene 3725); test: LTEA_HepaRG_JUN: Life Technologies and Expression Analysis (LTEA) Assay for JUN Transcription Factor using HepaRG (AID 2283513)
How it was run: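 Differentiated HepaRG cells were exposed to chemicals for 48 h in serum-free induction medium, 8 concentrations from 100 uM in half-log steps, 0.5% DMSO vehicle, in duplicate. JUN mRNA was quantified by TaqMan qRT-PCR, normalized to ACTB, GAPDH, POLR2A.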

[17] = read-out: Lipase C (LIPC), LIPC (gene 3990); test: LTEA_HepaRG_LIPC: Life Technologies and Expression Analysis (LTEA) Assay for Lipase C (LIPC) using HepaRG (AID 2283514)
How it was run: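 HepaRG cells, 48 h after plating, treated in duplicate for 48 h in serum-free induction medium over 8 half-log concentrations from 100 uM, 0.5% DMSO. LIPC mRNA by TaqMan qRT-PCR normalized to ACTB/GAPDH/POLR2A; bidirectional fit versus DMSO.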

[18] = read-out: Lipoprotein lipase (LPL), LPL (gene 4023); test: LTEA_HepaRG_LPL: Life Technologies and Expression Analysis (LTEA) Assay for Lipoprotein lipase (LPL) using HepaRG (AID 2283515)
How it was run: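 Differentiated HepaRG cells, plated 48 h, then exposed 48 h in serum-free induction medium to 8 concentrations (top 100 uM, half-log steps) in 0.5% DMSO, duplicate. LPL mRNA measured by qRT-PCR, normalized to ACTB, GAPDH and POLR2A.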

[19] = read-out: MicroRNA 122 (MIR122), gene 406906; test: LTEA_HepaRG_MIR122: Life Technologies and Expression Analysis (LTEA) Assay for MicroRNA 122 (MIR122) using HepaRG (AID 2283516); also: the transcript read is the microRNA miR-122
How it was run: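 Differentiated human HepaRG cells were exposed 48 h in serum-free induction medium to eight half-log concentrations (top 100 uM, 0.5% DMSO). Transcript level was measured by TaqMan qRT-PCR, normalized to ACTB, GAPDH and POLR2A, and fitted bidirectionally versus DMSO.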

[20] = read-out: matrix metalloproteinase-10 (MMP10), MMP10 (gene 4319); test: LTEA_HepaRG_MMP10: Life Technologies and Expression Analysis (LTEA) Assay for matrix metalloproteinase-10 (MMP10) using HepaRG (AID 2283517)
How it was run: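 Differentiated HepaRG cells in serum-free induction medium exposed 48 h in duplicate to 8-point half-log series up to 100 uM in 0.5% DMSO. mRNA quantified by qRT-PCR, normalised to ACTB, GAPDH, POLR2A; bidirectional fit versus DMSO.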

Measured: AC50

Hypoxia-inducible factor 1-alpha (Homo sapiens), sequence (Q16665 whole entry, looked up): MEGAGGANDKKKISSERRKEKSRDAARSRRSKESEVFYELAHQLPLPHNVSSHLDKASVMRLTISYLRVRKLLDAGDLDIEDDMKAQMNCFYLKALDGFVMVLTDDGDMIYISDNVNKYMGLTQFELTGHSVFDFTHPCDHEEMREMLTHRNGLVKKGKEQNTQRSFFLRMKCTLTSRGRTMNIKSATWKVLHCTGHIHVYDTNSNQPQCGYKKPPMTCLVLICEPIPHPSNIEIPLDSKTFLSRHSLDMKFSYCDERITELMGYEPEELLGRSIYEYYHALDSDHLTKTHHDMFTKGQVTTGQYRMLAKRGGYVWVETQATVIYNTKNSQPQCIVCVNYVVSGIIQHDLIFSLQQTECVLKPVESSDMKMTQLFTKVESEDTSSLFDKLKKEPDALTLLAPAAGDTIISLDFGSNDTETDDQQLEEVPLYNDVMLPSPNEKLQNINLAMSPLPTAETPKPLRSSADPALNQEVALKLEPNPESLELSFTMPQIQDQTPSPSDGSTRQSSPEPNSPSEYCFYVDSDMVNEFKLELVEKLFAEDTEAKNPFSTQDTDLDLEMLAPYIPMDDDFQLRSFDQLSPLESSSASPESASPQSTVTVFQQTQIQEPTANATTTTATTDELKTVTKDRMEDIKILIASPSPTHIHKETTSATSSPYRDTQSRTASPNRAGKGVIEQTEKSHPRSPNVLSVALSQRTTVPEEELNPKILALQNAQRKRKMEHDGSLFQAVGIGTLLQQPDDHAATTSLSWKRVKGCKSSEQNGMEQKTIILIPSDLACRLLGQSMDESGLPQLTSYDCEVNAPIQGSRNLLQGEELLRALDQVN

CCCOc1sc(C(=O)N2CCC(c3cc(CN)ccc3F)CC2)c(C)c1Br
inactive: all assays above

COCC(C)O (stereo not given)
not listed: [6]
inactive: all other assays above

COC(=O)CCCCC(=O)OC
not listed: [6] | [10]
inactive: all other assays above

Nc1cccc2c(N)cccc12
active: [15] 22.6 µM | [17] 73.3 µM
not listed: [1] | [10]
inactive: all other assays above

CC(=O)CC(C)(C)O
not listed: [10]
inactive: all other assays above

OCCC(F)(F)C(F)(F)C(F)(F)C(F)(F)C(F)(F)C(F)(F)F
not listed: [6] | [10]
inactive: all other assays above

CC[C@H](c1ccc(O)cc1)[C@@H](CC)c1ccc(O)cc1
active: [1] 79.8 µM | [2] 66.3 µM | [3] 70.2 µM | [5] 94.4 µM | [7] 79.4 µM | [9] 86.3 µM | [11] 68.1 µM | [12] 77.3 µM | [13] 73.8 µM | [15] 90.8 µM | [16] 96.5 µM | [18] 75.7 µM
inactive: [4] | [8] | [14] | [17] | [19] | [20]

Reference: PubChem BioAssay (EPA / NIEHS)
